Molecules are shown by their SMILES. About 20,000 (21%) of roughly 96,000 compounds were called active.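 Rule for the calls: active = CYP2C19 inhibition above a set limit at 5 µM in the primary screen (cut at about 50% in these data); inactive = the rest.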 Not all results are given here.

The target in this assay is Cytochrome P450 2C19 (Homo sapiens) (UniProt P33261). The assay can be described thus: blockers of cytochrome P450 2C19 activity – biochemical, luminescence, ADME assay, primary screen (AID 778).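 Note: plate controls were negative control wells for no effect and 2.5 mM tranylcypromine positive control for full effect.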 The following applies: CYP2C19 Supersomes, luciferin-H EGE luminescence, 30 min; at 5 µM; active compounds read high.
Chain of Cytochrome P450 2C19 (Homo sapiens) (P33261 whole entry, looked up): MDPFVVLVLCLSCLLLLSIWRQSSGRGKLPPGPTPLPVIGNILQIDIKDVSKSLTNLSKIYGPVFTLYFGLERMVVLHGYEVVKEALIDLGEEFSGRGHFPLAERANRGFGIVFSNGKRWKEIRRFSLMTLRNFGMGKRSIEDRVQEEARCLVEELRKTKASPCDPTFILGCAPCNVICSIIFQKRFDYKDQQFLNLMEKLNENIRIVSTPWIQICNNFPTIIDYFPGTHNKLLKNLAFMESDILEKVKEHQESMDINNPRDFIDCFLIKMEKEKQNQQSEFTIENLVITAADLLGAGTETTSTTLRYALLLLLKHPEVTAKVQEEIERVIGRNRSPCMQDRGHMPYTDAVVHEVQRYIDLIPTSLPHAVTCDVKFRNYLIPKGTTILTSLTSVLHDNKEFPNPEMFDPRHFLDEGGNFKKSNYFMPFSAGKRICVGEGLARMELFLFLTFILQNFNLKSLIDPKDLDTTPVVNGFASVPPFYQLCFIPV
Regarding `Cc1ccc(-c2nn(C(C)(C)C)c3ncnc(N)c23)cc1`, the inhibition was 38.5% (inactive).

As for `CCCCOc1ccc(C(C)(O)CCN2CCOCC2)cc1` (stereo not given), the inhibition is -1.7% (inactive).

Regarding `CCCN1Cc2cccc(C(=O)Nc3ccc(S(=O)(=O)N4CCCCCC4)cc3)c2C1=O`, the inhibition was 18.8% (inactive).

As for `CC1(C)Oc2ccc3ccc(=O)oc3c2/C(=C/NCCO)C1=O`, the inhibition was -7.3% (inactive).

As to `Cc1cc(-c2ccccc2)n2nc(C)c(-c3ccccc3)c2n1`, the inhibition was 30.7% (inactive).

Regarding `O=c1onc(-c2cccs2)n1Cc1ccccc1`, the inhibition was 79.9% (active).

In the case of `N#CCCN1CCN(S(=O)(=O)c2ccc(S(=O)(=O)N3CCCC3)cc2)CC1`, the inhibition was -7.1% (inactive).

With `Cc1ccc(F)cc1NC(=O)c1cccc(N(C)C)c1`, the inhibition was 8.6% (inactive).

Take `COc1ccc2c(c1)SC(C)CC2=O` (stereo not given): the inhibition is 79.6% (active).

For `Cc1cc2[nH]ncc2cc1NC(=S)NC(=O)c1ccccc1`, the inhibition is 99.2% (active).

As for `Cc1nnc(SCC(=O)N2CCN(c3ccccc3)CC2)n1-c1ccccc1`, the inhibition was -4.9% (inactive).

For `CS(=O)(=O)N(CC(=O)NCc1ccco1)c1ccc2c(c1)OCO2`, the inhibition is 59.5% (active).

`CCOC(=O)c1sc(=S)n2c1[nH]c(=O)c1ccc(C(=O)OC)cc12`: the inhibition is -1.3% (inactive).

Take `CCCCC(=O)N/N=C(\C)CC(=O)Nc1cc(Cl)ccc1OC`: the inhibition was 6.1% (inactive).

Turning to `CCc1nnc(NC(=O)c2nc3nccc(C)n3n2)s1`, the inhibition is 0.6% (inactive).

For the compound `O=C(CCOc1ccccc1)NCc1ccccc1`, the inhibition is 57.6% (active).

Regarding `CCCCN(CC)C(=O)CN(C)S(=O)(=O)c1cccc2nsnc12`, the inhibition is 21% (inactive).

Turning to `CCc1ccccc1N(CC(=O)NCCSCc1ccco1)S(C)(=O)=O`, the inhibition is 24% (inactive).

Regarding `Cc1ccc(C)c(NC(=O)c2ccc(OC(=O)c3ccco3)cc2)c1`, the inhibition was 4.9% (inactive).

On to `COc1ccccc1Nc1ncc(C(C)=O)c(C)n1`, for which the inhibition was 1.3% (inactive).

As to `Cc1nn(C)c(Oc2ccccc2)c1[N+](=O)[O-]`, the inhibition was 64% (active).

`CCOc1ccccc1N(CC(=O)Nc1ccccc1C(=O)OC)S(C)(=O)=O`: the inhibition was 14.5% (inactive).

In the case of `CC1(C)Cc2c(sc3nc(SCC(=O)NCc4ccccc4)n(-c4ccccc4)c(=O)c23)CS1`, the inhibition is 1.8% (inactive).

In the case of `O=C(Nc1ccc2c(c1)OCCO2)C1CCCN(c2ncccn2)C1` (stereo not given), the inhibition is 1.1% (inactive).

Take `COC(=O)c1c(NC(=O)CSc2nncs2)sc2c1CCCCC2`: the inhibition is 82.9% (active).

For `N#CC1=C(SCc2ccc(C#N)cc2)N=C(N)C(c2nc(-c3ccccc3)cs2)C12CCCCC2` (stereo not given), the inhibition is 92.9% (active).

Regarding `CC1CCC(NC(=O)c2ccc(N3CCCC3=O)cc2)CC1` (stereo not given), the inhibition is -0.4% (inactive).

Regarding `CCOC(=O)C1(S(=O)(=O)c2ccc(Cl)cc2)CCN(Cc2ccccc2)CC1`, the inhibition was 42.5% (inactive).

Regarding `COc1ccc(/C=C2/S/C(=N/N=C3\CC4CCC3(C)C4(C)C)NC2=O)cc1` (stereo not given), the inhibition was -9.6% (inactive).

Turning to `Cc1ccc(NC(=O)c2nc[nH]c2C(=O)N2CCCCC2)c(C(=O)c2ccccc2)c1`, the inhibition is 20.4% (inactive).

For `COc1ccc(C2C(C#N)=C(/N=C/N3CCOCC3)OC3=C2C(=O)CC(C)(C)C3)cc1OC` (stereo not given), the inhibition is 21% (inactive).

`O=C(O)c1ccccc1-c1ccccc1C(=O)Nc1cccc2ccccc12`: the inhibition was 0.9% (inactive).

In the case of `O=C(COC(=O)CCC(=O)c1cccs1)NCc1ccco1`, the inhibition is 5.2% (inactive).

As to `Cc1ccc(N)cc1-n1c(C)ccc1C`, the inhibition was 23.2% (inactive).

As to `CCCCC(=O)N1CC2(C)CN(C(=O)CCCC)CC(C)(C1)C2=O`, the inhibition is -1.6% (inactive).

Turning to `CCOc1cc(NC(=O)c2ccco2)c(OCC)cc1NC(=O)COc1ccccc1`, the inhibition was 24.6% (inactive).

Turning to `CCOC(=O)N1CCC(NC(=O)Cn2cc3c(n2)CCCCC3)CC1`, the inhibition is 1.5% (inactive).

Consider `COc1ccc(C2C(C#N)=C(N)Oc3n[nH]c(C)c32)cc1CN1CCN(c2ccc(F)cc2)CC1` (stereo not given), for which the inhibition was 70.4% (active).

Take `CC(C)Cn1cnc2c1c(=O)n(CC(O)c1ccccc1)c(=O)n2CC(C)C` (stereo not given): the inhibition was 58.8% (active).

Take `CC1CCCC(C)N1CCCNC(=O)c1cc2c(=O)n(C)c3ccccc3c2n1C` (stereo not given): the inhibition is -9.2% (inactive).

As to `COc1cc(NS(=O)(=O)c2ccc(NC(C)=O)cc2)cc(OC)c1`, the inhibition is 98% (active).

In the case of `CCNC(=S)Nc1cccc(Cl)c1C`, the inhibition was 48% (inactive).

Regarding `CC(C)NC(=O)C(=O)N/N=C/c1ccco1`, the inhibition was -7% (inactive).

Consider `CCn1nnc(NC(=O)c2c(OC)cccc2OC)n1`, for which the inhibition was -17.4% (inactive).

Take `Cc1nn(-c2ccccc2)c(Cl)c1C(=O)Nc1ccccc1`: the inhibition was 39.2% (inactive).

For `CCOC(=O)C1CCCN(C(=O)C2CCN(c3nnc(-n4cccc4)s3)CC2)C1` (stereo not given), the inhibition was 5.1% (inactive).

Take `O=C(Cc1c(O)c2ccccc2[nH]c1=O)NCc1ccccc1`: the inhibition is 4.1% (inactive).

With `CN1CCCC(OC(=O)COc2ccc(Br)cc2)C1` (stereo not given), the inhibition was 27% (inactive).

Regarding `O=C(Nc1ccccc1)OCc1cn(-c2ccc(Cl)cc2)nn1`, the inhibition was -1.4% (inactive).

On to `O=C1Nc2ccc(Br)cc2/C1=N/N=C/C1=C(N2CCOCC2)C(=C\c2ccccc2)/CC1`, for which the inhibition was -1.8% (inactive).

In the case of `COc1ccccc1NC1=NC2(CCCC2)N=C(N)N1`, the inhibition is -6% (inactive).

For `Cc1ccc(S(=O)(=O)N2CCN(C(=O)CCC(=O)NC3CCCc4ccccc43)CC2)cc1` (stereo not given), the inhibition is 23.8% (inactive).

As to `Cc1ccnc(NC(=O)c2ccc(NC(=O)c3ccco3)cc2)c1`, the inhibition was 13.1% (inactive).

On to `COc1ccc(N2C(=O)C3CCCN3C2c2cccs2)cc1` (stereo not given), for which the inhibition is 29.5% (inactive).

`Cc1ccccc1/[N+]([O-])=C/c1ccncc1`: the inhibition is 42.4% (inactive).

Take `Cc1cccc(N=C2NC(=O)CS2)c1C`: the inhibition was 7.4% (inactive).

For `CCC(=O)Nc1cccc(NC(=O)CSc2nnnn2C2CCCC2)c1`, the inhibition was 36.1% (inactive).

Consider `CC(C)NC(=O)CSc1nnc(COc2ccccc2Cl)o1`, for which the inhibition is 60.8% (active).

On to `O=C(OCC(=O)c1cccs1)C1=COCCO1`, for which the inhibition was 2.6% (inactive).

For the compound `CCOc1ccc(S(=O)(=O)Nc2nc3cc(OC)ccc3s2)cc1`, the inhibition was 16.3% (inactive).

For `COc1cc(OC)cc(C(=O)Nc2ccc(-c3nc4ccccc4o3)c(O)c2)c1`, the inhibition was 22.3% (inactive).

Take `Cc1ccccc1C(=O)NCCN=C1NS(=O)(=O)c2ccccc21`: the inhibition was 11.7% (inactive).

As to `COc1ccc(NC(=O)Cn2c(-c3ccc(OC)cc3)cn(-c3ccc(C)cc3)c2=O)cc1`, the inhibition is -4.3% (inactive).

Turning to `O=C(CCN1C(=O)COc2ccccc21)NCCCN1CCN(c2ccc(F)cc2)CC1`, the inhibition is -10.1% (inactive).

Turning to `O=S(=O)(NCC1OCCc2ccccc21)c1ccccc1` (stereo not given), the inhibition was 53.6% (active).

For the compound `CCn1c(SCCC(C)C)nnc1-c1c[nH]c2ccccc12`, the inhibition is 88.7% (active).

On to `CS(=O)(=O)N(CC(=O)N1CCN(Cc2ccccc2)CC1)c1ccc2c(c1)OCCO2`, for which the inhibition is 17.4% (inactive).

With `CCOC(=O)C1CCN(C(=O)C2CCN(S(=O)(=O)c3c(C)noc3C)CC2)CC1`, the inhibition is 14.7% (inactive).

On to `CCOC(=O)N1CCN(C(=O)COc2ccc(Cl)cc2C)CC1`, for which the inhibition was 14.4% (inactive).

For `O=C(COc1ccccc1)N1CCc2ccccc2C1`, the inhibition is 87.9% (active).

For `COCCN(C(=O)c1ccco1)c1nnc(-c2ccc(OC)cc2)s1`, the inhibition is 24% (inactive).

Take `O=C(OCCO)c1cc(Cl)c(C(=O)OCCO)cc1Cl`: the inhibition is 15.6% (inactive).

Take `COc1ccc(N2C(=O)CCC(C(=O)N(C)C3CCCCC3)C2c2ccc(OC)c(OC)c2)cc1` (stereo not given): the inhibition was 20.3% (inactive).

In the case of `COc1ccccc1C(=O)Nc1ccc(NC(=O)c2ccco2)c(C)c1`, the inhibition was 45.5% (inactive).

Turning to `CCOC(=O)c1ccc(COC(=O)c2cc(=O)[nH]c3ccccc23)o1`, the inhibition was 69.5% (active).

Consider `CC(Oc1ccc(Cl)cc1)c1ccnn1S(C)(=O)=O` (stereo not given), for which the inhibition was 69.5% (active).

In the case of `Cc1ccn(C(CC(=O)c2ccc(Br)cc2)C(=O)O)n1` (stereo not given), the inhibition is -25.7% (inactive).

As to `CCn1c(SC)nc(O)c(C(c2ccc(OC)c(O)c2)c2c(O)nc(SC)n(CC)c2=O)c1=O`, the inhibition is -2.9% (inactive).

For `O=C(c1ccc(F)cc1)c1c[nH]c(C(=O)NCc2cccnc2)c1`, the inhibition was 65.3% (active).

As for `C=C(C)Cn1c(SCC(=O)NCc2ccco2)nc2sc3c(c2c1=O)CCC3`, the inhibition is 7.7% (inactive).

Take `O=C(Cn1cc2c(n1)CCCCC2)NCCN1CCOCC1`: the inhibition was -10.3% (inactive).

In the case of `Cc1cccc2cc(C#N)c(N3CCCC3)nc12`, the inhibition is 1.4% (inactive).

For `Cc1ccc(S(=O)(=O)n2nc(OC(=O)C(C)(C)C)cc2N)cc1`, the inhibition was 21.6% (inactive).

For the compound `c1ccc(-c2cc(-c3nnc4sc(-c5ccccn5)nn34)[nH]n2)cc1`, the inhibition was 10.4% (inactive).

Take `CC(C)C(C(=O)NC1CCCCC1)N(CC1CCCO1)C(=O)CNS(=O)(=O)c1ccc(F)cc1` (stereo not given): the inhibition is -10.8% (inactive).

On to `CCOc1ccc(Nc2oc(Cc3ccccc3)nc2C#N)cc1`, for which the inhibition is 30.6% (inactive).

On to `Cc1ccc(N2C(=O)C(Cc3ccccc3)NC2=S)cc1` (stereo not given), for which the inhibition was 39.4% (inactive).

Consider `NC(=O)CSC1=Nc2ccccc2C2=NC(CCC(=O)NCc3ccc(F)cc3)C(=O)N12` (stereo not given), for which the inhibition is 47.9% (inactive).

In the case of `CCCCC(=O)Nc1ccc(C(=O)NCCCn2ccnc2)cc1`, the inhibition is 37.9% (inactive).

For `O=C(O)c1cc2ccccc2c(=O)s1`, the inhibition is 15.6% (inactive).

For `COC(=O)c1ccccc1NC(=O)C1CCN(S(=O)(=O)c2cc(OC)ccc2OC)CC1`, the inhibition was 93.5% (active).

As for `c1ccc(-c2ccnc3nc(-n4cccc4)nn23)cc1`, the inhibition is 1.1% (inactive).

As for `Cc1no[n+]([O-])c1COc1ccccc1/C=C1\NC(=S)NC1=O`, the inhibition was 20.6% (inactive).

With `Cc1nc2ccccc2c2oc(C(=O)NCC3CCCO3)cc12` (stereo not given), the inhibition is -8.4% (inactive).

On to `Cc1ccc(Cc2cncc(O)c2)cc1S(=O)(=O)O`, for which the inhibition is 1.6% (inactive).

In the case of `CCOc1cc2[nH]c(=S)n(CCCN3CCCC3=O)c(=O)c2cc1OCC`, the inhibition was 6.7% (inactive).

In the case of `CSc1ccc(CCNC(=O)C2CCN(c3nnc(-n4cccc4)s3)CC2)cc1`, the inhibition is 28.8% (inactive).

In the case of `COc1ccc2c(Cl)c(C(=O)NCc3ccco3)sc2c1`, the inhibition was 18.6% (inactive).

Turning to `COc1ccc(OC)c(CN2C(=O)CCC2(C)C(=O)NC2CCCCCC2)c1` (stereo not given), the inhibition is 18.1% (inactive).

`O=C(CN1C(=O)COc2ccccc21)NCCN1CCc2ccccc2C1`: the inhibition is 53.3% (active).

As for `ON=C1/C(=N\O)CC2(C/C1=N/O)OCCO2`, the inhibition was -10.5% (inactive).

For `Cc1ccc(-c2nc(CS(=O)CC(=O)NC3CCCC3)c(C)o2)cc1` (stereo not given), the inhibition is 32.1% (inactive).

With `Cc1nc2cc(NC(=O)CSc3nc4c(C)cccc4cc3C#N)ccc2s1`, the inhibition is 6.7% (inactive).

Take `Cc1nc2ccc(C(=O)O)cc2[nH]1`: the inhibition is -2.4% (inactive).

Turning to `CCOC(=O)N1CCN(C(=O)c2cn(C)c3ccc(S(=O)(=O)N4CCCC4)cc3c2=O)CC1`, the inhibition was -12.6% (inactive).

The record behind these values is PubChem BioAssay AID778 (Sanford-Burnham Center for Chemical Genomics, 2007).
